Compounds without any hit were thinned out: in the full panel of roughly 83,000, 20% have a hit.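 96-well plates, one dose, 48 hours. Percent growth reported; active if below 10.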 Values without a mark were called inactive. Active and inactive are the calls of the source.
Test system: LOX IMVI melanoma
Test: NCI-60 one-dose screen, 48 h (100 = growth as untreated, 0 = no growth, -100 = all killed)
Settings: 10 µM unless noted
Procedure: Growth inhibition of the LOX IMVI human tumor cell line is measured as a screen for anti-cancer activity. Cells are grown in 96 well plates and exposed to the test compound for 48 hours. Compounds are tested at a single concentration, which is 10^-5 M for most compounds. The reported endpoint is percent growth (GI% or GIPRCNT), where numbers from 0 - 100% represent growth inhibition, and numbers from -100% - 0 represent cell death. For example, a value of 40 represents 60% growth inhibition. A value of 0 means no net growth occurred over the course of the experiment. A value of -40 indicates 40% of cells at the beginning of the experiment died by the end of the experiment. A value of -100 means all cells are dead at the end of the experiment.
NCI-60 Human Tumor Cell Lines Screen was performed using the standard one-dose NCI protocol, which is described in more detail at https://dtp.cancer.gov/discovery_development/nci-60/default.htm.
Compounds with GIPRCNT values below 10 were considered active. Activity score was based on GIPRCNT using the following formula: […]
Score is 0 for GIPRCNT values of 100 or above, 50 for GIPRCNT values of 0, and 100 for GIPRCNT values of -100.

Question: BrC(Br)(Br)c1cnc2ccccc2n1 was tested. Which growth did it give?
Answer: 30.6%

Question: Which growth does the source give for COc1ccc(C2CC(c3cccc(Nc4ccncc4)c3)=NN2c2cc(Cl)cc(Cl)c2)cc1 (stereo not given) here?
Answer: -52.7% (active)

Question: How did the growth turn out when Cc1ccccc1CNc1ccc(N2CCOCC2)cc1 was run?
Answer: 102%

Question: For Cn1c(=O)c2[nH]c(CCCc3nc4c([nH]3)c(=O)n(C)c(=O)n4C)nc2n(C)c1=O, which growth is on record?
Answer: 105%

Question: With Cc1c([N+](=O)[O-])cc(C(C)(C)C)cc1[N+](=O)[O-] as the compound, how does the growth read?
Answer: 97.2%

Question: For CCCCc1ccc(Nc2nnc(SCC(=O)NC(=O)NCC)s2)cc1, which growth is on record?
Answer: 94.1%

Question: For COc1cc(NCC(O)CN(CC(C)C)C2CCCC2)c2ncccc2c1 (stereo not given), which growth is on record?
Answer: 82.7%

Question: How did the growth turn out when CCN(CC)S(=O)(=O)c1cccc([N+](=O)[O-])c1 was run?
Answer: 97.6%

Question: For Clc1ccc(N2N=C(c3cccc(Nc4ccncc4)c3)CC2c2ccc(Br)cc2)cc1 (stereo not given), which growth is on record?
Answer: -96% (active)

Question: Cc1cc(NC(=O)c2cnc(N3CCN(CCOCCOCCOCCOCCC(=O)N[C@H](C(=O)N4C[C@H](O)C[C@H]4C(=O)N[C@@H](C)c4ccc(-c5scnc5C)cc4)C(C)(C)C)CC3)cn2)c2ncccc2c1 was tested. Which growth did it give?
Answer: -85.8% (active)

Question: C=CCn1c(SCC(=O)Nc2ccc(C(=O)/C=C/c3cc(OC)c(OC)c(OC)c3)cc2)nnc1-c1cc(OC)c(OC)c(OC)c1 was tested. Which growth did it give?
Answer: 5.43% (active)

Question: For CN1CCN(C(=O)OCc2nc3c(N4CCOCC4)nc(-c4ccccc4)nc3n2C)CC1, which growth is on record?
Answer: -91.4% (active)

Question: For CC(=O)c1c[nH]c2ccc(-c3ccnc(Nc4ccc(NC(=O)c5cccc(F)c5)c(CN5CCOCC5)c4)n3)cc12, which growth is on record?
Answer: -3.87% (active)

Question: COc1ccc(C2CC(n3nnnc3-c3ccccc3)=NN2)cc1 (stereo not given) was tested. Which growth did it give?
Answer: 22%

Question: How did the growth turn out when Cc1ccc(C2CC(c3cccc(Nc4ccncc4)c3)=NN2c2ccccc2)cc1 (stereo not given) was run?
Answer: -100% (active)

Question: Which growth does the source give for C#CCn1cc(C=C2C(=O)NC(=S)NC2=O)c2cc(Cl)ccc21 here?
Answer: -46.1% (active)

Question: How did the growth turn out when CC(C)[N+](C)(CCOC(COc1ccccc1)COc1ccccc1)C(C)C was run?
Answer: 95.5%

Question: How did the growth turn out when COc1ccc(C2=C(c3ccccc3)c3ccc(OC(C)=O)cc3OC2(C)C)cc1 was run?
Answer: 71.4%

Question: Which growth does the source give for COc1cc(NCC(C)(O)CN(CC(C)C)CC(C)C)c2nc(C)ccc2c1 (stereo not given) here?
Answer: 86.7%

Question: CC(C)NC(=O)N1C(=O)CCC1NNC(=O)c1ccc([N+](=O)[O-])cc1 (stereo not given) was tested. Which growth did it give?
Answer: 93.9%

Question: With COc1ccc(C(=O)c2cc3c(N)c(C(=O)Nc4ccc(Cl)cc4)sc3nc2C)cc1 as the compound, how does the growth read?
Answer: 82.6%

Question: COc1cc2oc(-c3cccc(C(=O)Nc4ccc(Cl)cc4)c3)cc(=O)c2c(OC)c1OC was tested. Which growth did it give?
Answer: 2.16% (active)

Question: How did the growth turn out when Nc1nnc2cc(Cl)ccc2n1 was run?
Answer: 87.9%

Question: For NNC(=O)/C(=C\c1ccc([N+](=O)[O-])cc1)CC(=O)c1ccc(Cl)c(Cl)c1, which growth is on record?
Answer: 71.3%

Question: How did the growth turn out when COC(=O)C1=C(C(=O)ONCCN(C)C)C2C=CC1(C(Cc1ccccc1)Nc1ccc(F)cc1)O2 (stereo not given) was run?
Answer: 96.3%

Question: With COc1ccc(C2CC(c3cccc(Nc4ccncc4)c3)=NN2c2ccccc2)cc1 (stereo not given) as the compound, how does the growth read?
Answer: 28.5%

Question: For COc1ccc(/C(=C\c2ccccc2)C(=O)O)cc1OC, which growth is on record?
Answer: 95.3%

Question: Which growth does the source give for CC1(C)CC[C@]2(C(=O)NCC#CCN3CCOCC3)CC[C@]3(C)C(=CC[C@@H]4[C@@]5(C)Cc6c([nH]c7ccccc67)C(C)(C)[C@@H]5CC[C@]43C)[C@@H]2C1 here?
Answer: 94.6%

Question: How did the growth turn out when COc1ccc(NC(=O)c2sc3nc(C)c(C(O)c4ccc(OC)cc4)cc3c2N)cc1 (stereo not given) was run?
Answer: 40.5%

Question: How did the growth turn out when O=C(Nc1ccc(Cl)cc1)Nc1ccc(Cl)c(Cl)c1 was run?
Answer: 7.43% (active)

Question: Fc1ccc2nc3c(cc2c1)CSc1nnc(-c2ccc[nH]c2=S)n1N3 was tested. Which growth did it give?
Answer: 96.1%

Question: For S=c1[nH]cccc1-c1nnc2n1Nc1nc3ccccc3cc1CS2, which growth is on record?
Answer: 98.6%

Question: For C=Cc1cc[n+](CCCCCCCCCCCC)cc1, which growth is on record?
Answer: 99.7%

Question: With Cc1[nH]c(C(=O)Nc2ccccc2OCc2cccc(C(=O)NCCN)c2)c(Cl)c1Cl as the compound, how does the growth read?
Answer: -48.1% (active)

Question: COc1c(Cl)cc(Cl)c2ccc(C=C3C(=O)N(C)C(=O)N(C)C3=O)nc12 was tested. Which growth did it give?
Answer: 101%

Question: Cc1cc2nc(-c3ccccc3)c(-c3ccccc3)nc2cc1C was tested. Which growth did it give?
Answer: 100%

Question: How did the growth turn out when COc1ccc2c(Nc3ccc(NS(C)(=O)=O)cc3)c3ccccc3nc2c1 was run?
Answer: -5.18% (active)

Question: Clc1cc(Cl)cc(N2N=C(c3cccc(Nc4ccncc4)c3)CC2c2ccc3c(c2)OCO3)c1 (stereo not given) was tested. Which growth did it give?
Answer: -84.3% (active)

Question: For O=S(=O)(NCCCNc1nccc(-c2c(-c3ccccc3)nc3occn23)n1)c1ccc(Cl)cc1, which growth is on record?
Answer: 72.7%

Question: How did the growth turn out when CCc1c(Nc2ccc(C)cc2)[nH]c(N)nc1=S was run?
Answer: 105%
